Assay outcomes: PubChem BioAssay, The Scripps Research Institute Molecular Screening Center
GAA850 FXN act: activators of GAA850 frataxin (FXN) promoter; HEK293 lucGAA850 FXN promoter luciferase reporter, 24 h; percent of 10 µM SAHA response; activation, % at 6 µM; actives 0.56% (n = 360,000); AID 540364;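 active = activation above the average of all compounds screened plus 3 SD, cutoff fixed separately per campaign, cut at about 7.5% in these data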
DAX1 inh-1: blocks DAX1 repression of SF-1 activated StAR promoter; HEK293T StAR-luciferase reporter, SF-1/DAX-1 repression relief; inhibition, % at 6.8 µM; actives 1.1% (n = 370,000); AID 652010;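 active = inhibition above the mean over all tested compounds plus 3 SD, cut at about 3.6% in these data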;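 note: higher inhibition means more luminescence from relief of DAX-1 repression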
hgDAF-12 ag: hgDAF-12 agonism, primary luciferase screen | HEK293 GAL4-hgDAF12 UAS-luciferase reporter, agonist luminescence; normalized to butyrate control | activation, % at 6.8 µM | actives 1.8% (n = 370,000) | AID 687014;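 active = activation above a cutoff set at the mean of all screened compounds plus 3 SD, cut at about 10% in these data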
DAX1 inh-2: inhibits human nuclear receptor DAX1; inhibition, % at 6.75 µM; HEK293 Gal4-DAX1 luciferase reporter, luminescence; P51843; actives 0.99% (n = 340,000);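 active = inhibition above the mean over all tested compounds plus 3 SD, cut at about 4.2% in these data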;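 note: inhibition shows as a rise in luminescence from relieved DAX1 repression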
Target sequence (P51843 207-470 limits assumed): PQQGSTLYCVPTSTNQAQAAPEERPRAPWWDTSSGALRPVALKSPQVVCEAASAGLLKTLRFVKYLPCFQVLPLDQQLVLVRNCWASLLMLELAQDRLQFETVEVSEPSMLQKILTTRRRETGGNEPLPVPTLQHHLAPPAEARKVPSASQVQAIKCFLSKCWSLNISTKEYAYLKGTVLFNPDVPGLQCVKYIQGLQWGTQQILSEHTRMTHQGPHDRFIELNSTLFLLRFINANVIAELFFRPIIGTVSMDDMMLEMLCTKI
ssDAF-12 act: activators of S. stercoralis DAF-12 nuclear receptor | AID 652126 | activation, % at 6.8 µM | actives 1% (n = 370,000) | HEK293 ssDAF-12/GRIP1 lit1-tk-luc reporter, luminescence; % of 3 µM dafachronic acid response;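 active = activation above the mean over all tested compounds plus 3 SD, cut at about 0.9% in these data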
hcDAF-12 act: activates DAF-12 receptor from parasite H. contortus; actives 1.4% (n = 370,000); activation, % at 6.8 µM; HEK293 hcDAF-12 lit1-tk-luc reporter, luminescence; 0% DMSO, 100% Δ7-dafachronic acid; AID 652067;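 active = activation above the mean of all tested compounds plus 3 SD, cut at about 5.5% in these data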
Hits are given with their value; i = inactive; nt = no result given. In the library only some 4.5% were active in any assay of this set; here they are far more common.

SMILES	GAA850 FXN act	DAX1 inh-1	hgDAF-12 ag	DAX1 inh-2	ssDAF-12 act	hcDAF-12 act
CN(c1ccc(OCC(=O)NC2CCCC2)cc1)S(=O)(=O)c1cccs1	i	i	i	i	i	i
Cc1ccc(NC(=O)CNC(=O)c2cccc(C)c2)nc1	i	i	i	i	i	i
CC(C)(C)c1ccc(C(=O)Nc2cccc(S(=O)(=O)NC3=NCCC3)c2)cc1	i	4.0	i	i	i	i
C=CCn1c(COc2ccc(C)cc2)nnc1SCC(=O)c1ccc(-c2ccccc2)cc1	nt	i	i	nt	i	i
COc1ccc(N(C(=O)c2cccc([N+](=O)[O-])c2)S(=O)(=O)c2cccs2)cc1	i	i	i	5.1	i	i
O=c1c2sc(-c3ccccc3)cc2nc2n1CCCCC2	i	i	12	5.0	i	i
O=C1CSC(=S)N1N=Cc1c[nH]c2ccc(Br)cc12	i	i	i	i	i	i
CC(=O)NC(Cc1cccc(F)c1)C(=O)NC1CCN(C(=O)c2cccc(C)c2)CC1 (stereo unspecified)	i	i	i	5.4	i	i
CCn1c(SCc2ccccc2Cl)nnc1-c1ccccc1OC	nt	i	i	nt	i	i
Cc1ccccc1CN1CCCCC(NC(=O)c2ccc(F)cc2F)C1=O (stereo unspecified)	nt	i	i	nt	i	i
COc1ccc(NC(=O)Nc2ccccc2C(=O)N2CCCC2)cc1OC	nt	i	i	nt	i	i
O=C(NNC(=S)Nc1ccccc1)c1ccc2ncccc2c1	i	i	i	i	i	i
CCn1ccc(C(=O)Nc2ccc(S(=O)(=O)Nc3ccccc3OC)cc2)n1	nt	i	i	nt	i	i
Cc1cccc(NC(=O)c2onc3c2CCCC3)n1	i	4.1	13	i	i	i
Cc1nn(Cc2c(F)c(F)c(F)c(F)c2F)c(C)c1NC(=O)c1ccc(COc2cc(Cl)ccc2Cl)cc1	i	i	i	i	3.4	i
Cc1ccc2nc(C3CCCCC3)[nH]c2c1	i	i	12	4.7	i	i
Cc1ccc(OCCn2nnc3ccccc32)cc1C	i	i	12.6	i	i	i
CCOc1ccc(N(CC(=O)Nc2ccc(C)cc2)S(C)(=O)=O)cc1	i	i	12.3	i	i	i
COc1cc(CCN(C(=O)c2cc3ccccc3[nH]2)C(c2ccccn2)c2nc3ccccc3[nH]2)cc(OC)c1 (stereo unspecified)	nt	i	i	nt	1.1	i
Cc1cccc(NC(=O)Nc2ccc3c(c2)CCC3)c1	i	4.1	i	i	i	i
CCOC(=O)/C(C#N)=C/C=C1/C=CC=CN1C	i	i	i	5.7	i	i
CCN(CC)S(=O)(=O)c1ccc(-c2nnc(SCC(N)=O)n2CC)cc1	i	i	i	i	i	i
O=C(NCCO)[C@H](Cc1ccccc1)NC1(C(=O)NCCN2CCOCC2)CCCCC1	nt	nt	i	nt	i	i
COc1ccc(C(=O)/C=C/c2ccc3c(c2)OCCO3)cc1	i	i	i	i	i	i
COc1cccc(-n2nnc3c(=O)n(CC(=O)N4CCC(Cc5ccccc5)CC4)cnc32)c1	i	i	i	i	1.2	i
SMILES	GAA850 FXN act	DAX1 inh-1	hgDAF-12 ag	DAX1 inh-2	ssDAF-12 act	hcDAF-12 act
CCOC(=O)CC(=O)CSc1nc2c(cc1C#N)CCCCC2	i	i	11	i	i	i
CCOc1cc(CN2CCCCCC2)ccc1OC	i	i	i	i	i	i
Cc1cc(C)nc(NS(=O)(=O)c2ccc(Br)s2)c1	i	i	i	i	i	i
COc1cc(/C=N/NC(=O)CC2(C)OCCCO2)ccc1OCc1ccccc1	i	i	i	i	i	i
CCCc1cc(C(=O)NCc2cccs2)no1	i	i	i	i	2.0	i
S=C(N/N=C/c1ccccc1Cl)Nc1ccccc1	i	i	11.3	4.4	i	i
O=C(CSC1CCc2ccccc21)NN=Cc1ccco1 (stereo unspecified)	nt	i	i	nt	i	i
O=C(O)c1ccc(CS(=O)(=O)c2cccc(C(F)(F)F)c2)o1	i	i	i	4.5	i	i
COc1cc(/C=C/CN2CCN(CCC(C)C)C(CCO)C2)ccc1O (stereo unspecified)	i	i	i	i	i	i
O=C(COC(=O)c1nc(Cl)ccc1Cl)Nc1ccc(Cl)cn1	i	i	i	i	1.0	5.7
Cc1ccc(C)c(N2CCN(CCCNC(=O)Cn3c(=O)c4cccn4c4cccnc43)CC2)c1	i	i	i	i	i	i
CSc1nc(N)nc2c1ncn2CC(=O)NCc1ccccc1	i	i	i	i	0.9	i
CN(C)CCNc1oc(-c2ccccc2F)nc1C#N	i	i	i	5.9	i	i
COc1cccc(CCNC(=O)CCc2nc(-c3ccccc3F)no2)c1	nt	i	i	nt	i	i
NNc1nc2c(-c3ccc(F)cc3)nnn2c2ccccc12	i	i	10.5	i	1.3	6.4
Cn1c(-c2ccc(C=O)s2)nc2ccccc21	i	i	12	i	i	i
Cc1ccc(/C=N/NC(=O)c2ccc3c(c2)OCCO3)s1	i	i	i	i	i	i
COc1cccc(CC(NC(C)=O)C(=O)NC2CCN(c3nnnn3-c3ccccc3)CC2)c1 (stereo unspecified)	i	i	i	4.3	i	i
COc1cc(C2NC(=O)CCC2[N+](=O)[O-])c(OC)cc1Br (stereo unspecified)	i	i	i	i	0.9	i
CCN(C(=O)[C@H]1CC(=O)O[C@@H]1c1ccccc1)c1ccccc1	nt	i	i	nt	i	i
COc1ncccc1-c1nnn(-c2ccccc2Br)n1	i	i	i	i	i	i
O=c1c(O)c(-c2ccc(O)c(O)c2)oc2cc(O)ccc12	i	i	i	i	i	i
C/C(=N\O)c1ccc2c3c([nH]c2c1)CCCC3	i	i	11	i	i	i
CC(=O)OCC(=O)N1N=C(c2ccc3ccccc3c2)CC1c1ccccc1 (stereo unspecified)	i	i	i	i	i	i
Cn1c(=O)c(C(=O)NCCc2ccccc2)c(O)c2ccccc21	i	i	i	i	1.7	6.3
Cc1cccc(CN2CCc3c([nH]c4ccccc34)C2CC(C)C)n1 (stereo unspecified)	i	i	i	4.7	i	i
Cn1c(=O)c2c(ncn2Cc2ccc(O)c([N+](=O)[O-])c2)n(C)c1=O	nt	i	i	nt	i	i
